# Screens as filed in PubChem BioAssay.
# PrP UTR inh: inhibition of PrP 5' UTR reporter expression; inhibition, % (concentration not given with the values); cell-based PrP 5' UTR mRNA reporter, plate reader; AID 488862; 340,000 compounds, 0.35% hits; in the data active = inhibition above about 52%; also: 0 = median of the neutral control wells
# Y pestis TopoI: blocks Yersinia pestis topoisomerase I activity. Y. pestis Topo-I cleavage product accumulation, plate reader. activity, % at 10 µM. 360,000 compounds, 0.064% hits; in the data active = activity above about 50%, passing the limit was not always enough; inconclusive = no clear call, values can overlap the other calls
# Mtb BioA inh: blocks M. tuberculosis BioA enzyme activity | purified M. tuberculosis BioA enzyme, plate reader | inhibition, % at 9.99 µM | 360,000 compounds, 0.096% hits; in the data active = inhibition above about 40%; inconclusive = no clear call, values can overlap the other calls
# PfHsp40 rescue: compounds rescuing yeast from Plasmodium falciparum HSP40 toxicity; 340,000 compounds, 0.68% hits; growth rescue, % at 12.5 µM; AID 504582; S. cerevisiae expressing PfHsp40, growth rescue, ATP luminescence; in the data active = growth rescue above about 28%, passing the limit was not always enough; inconclusive = no clear call, values can overlap the other calls;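 also: yeast W303a lacking pdr1 and pdr3 grown in galactose medium; growth measured after three days at 30 °C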
# FadD28 binding: blocks FadD28 binding to the bisubstrate probe; 360,000 compounds, 0.22% hits; fluorescence polarization; inhibition, % at 12.5 µM; in the data active = inhibition above about 8.5%, passing the limit was not always enough; inconclusive = no clear call, values can overlap the other calls
# * marks the source's active call; other numbers are inactive results; ? = inconclusive; . = no result given. Most compounds without a hit are left out; they make up all but 1.1% or so of the library.
SMILES,PrP UTR inh,Y pestis TopoI,Mtb BioA inh,PfHsp40 rescue,FadD28 binding
CC(C)N1CCc2c(sc(NC(=O)c3ccc4ccccc4c3)c2C(N)=O)C1,-4.6,-7.6,-7.0,0.3,-4.4
Cc1ccc(/C=N/Nc2nncc(-c3ccccc3)n2)o1,-47.0,6.2,.,-0.8,-2.4
CC(=O)N1CCCCN2[C@H](CO)[C@@H](c3ccc(-c4cccc(C(=O)N(C)C)c4)cc3)[C@H]2C1,.,.,2.9,.,.
Cc1noc(C)c1NC(=O)Nc1ccc2c(c1)CC(=O)N([C@H](C)CO)C[C@H](C)[C@@H](CN(C)S(=O)(=O)c1cccs1)O2,.,.,2.0,.,.
CCn1c2ccc(C)cc2c2nnc(NN)nc21,-13.2,-3.3,1.2,-1.0,-2.0
COc1ccc(NC(=O)N(C)C[C@H]2OCCCC[C@@H](C)Oc3ccc(NC(=O)CCCN(C)C)cc3C(=O)N([C@@H](C)CO)C[C@H]2C)cc1,.,.,-3.3,.,.
COc1cccc(S(=O)(=O)Nc2ccc3c(c2)C(=O)N(C)C[C@@H](OC)[C@@H](C)CN(C(=O)Cc2cccnc2)[C@H](C)CO3)c1,.,.,0.4,.,.
COc1ccc2c(/C=N/Nc3ccc(C(=O)O)cc3)c[nH]c2c1,.,-15.3,2.2,0.7,13.8*
COc1ccc(C(=O)NC(=S)NNC(=O)c2cnccn2)cc1,-0.5,4.2,-0.2,-0.3,0.2
C[C@H](CO)N1C[C@H](C)[C@H](CN(C)C(=O)Nc2ccc(F)cc2)Oc2ccc(NS(=O)(=O)c3ccc(Cl)cc3)cc2C1=O,.,.,-0.1,.,.
C[C@@]12CCC3[C@@](CCC4[C@@]3(C)CCC[C@@]4(C)C(=O)NCc3ccccc3)(CC1=O)C2 (some centres not stated),-34.5,12.9,-0.8,345.6*,-4.9
COc1ccc(C(=O)N/N=C\c2ccoc2)cc1,-16.4,6.6,20.7,-1.1,0.5
COc1ccc(OC)c2[nH]c(C(=O)N/N=C/c3ccccc3O)cc12,13.0,-29.6,-0.2,-1.0,3.8
O=C(NC(C1CC1)C1CC1)C1CCC(=O)N(CCCN2CCCC2=O)C1 (configuration not stated),-12.8,-0.6,1.7,36.0*,-3.4
O=S(=O)(Nc1nc(-c2sccc2Cl)cs1)c1cc(Cl)ccc1Cl,-16.1,4.8,14.9,?,23.6*
Cc1oc2ccc(OC(=O)N(C)C)cc2c1C(=O)OC(C)C,-6.7,21.2,2.8,159.8*,-1.3
O=C(/C=C/c1ccccc1Cl)NCCc1ccc(F)cc1,-44.9,3.3,-1.2,39.1*,-2.2
COc1ccccc1C(=O)NNC(=S)NC(=O)c1cc(OC)c(OC)c(OC)c1,-9.0,7.7,.,61.6*,-1.8
CO[C@H]1CN(C)C(=O)c2cc(NC(=O)C3CC3)ccc2OC[C@@H](C)N(C(=O)C2CCCCC2)C[C@@H]1C,.,.,-0.5,.,.
COc1cccc(/C=N/NC(=O)c2cc(-c3cccn3C)n[nH]2)c1O,11.8,-8.3,.,160.3*,-0.7
O=S(=O)(Nc1ccn(-c2ccccc2)n1)c1ccc(Br)cc1,-14.7,-0.9,0.0,60.1*,-1.8
O=C(Nc1cccc(Oc2ccc(C(=O)O)c(C(=O)O)c2)c1)c1ccc(-c2ccccc2)cc1,13.0,12.0,3.6,19.3,28.7*
COc1ccc2c(c1)[C@H]1[C@H](CO2)[C@H](c2ccccc2)[C@]2(C)C(=O)Nc3ccc(C)cc3C(=O)N12,-93.0,25.8,0.6,20.1,-1.2
C[C@@H]1CN([C@@H](C)CO)C(=O)c2cc(NC(=O)Nc3ccccc3)ccc2O[C@@H]1CN(C)S(C)(=O)=O,.,.,2.8,.,.
Cc1ccc(C)c(NC(=O)CSc2sc3c(O)cc(=O)[nH]c3c2C#N)c1,-1.9,-1.7,0.2,0.4,-3.8
SMILES,PrP UTR inh,Y pestis TopoI,Mtb BioA inh,PfHsp40 rescue,FadD28 binding
CC(=O)c1cccc(NC(=O)NC2CCCCC2)c1,-14.3,0.6,0.3,0.6,-2.6
CC(NC(=O)COC(=O)/C=C/c1cccc(F)c1)c1ccccc1 (configuration not stated),-13.7,12.7,0.4,-1.2,-0.6
O=C(O)c1ccc(CSc2nnc(-c3ccncc3)n2CC2CCCO2)cc1 (configuration not stated),-13.4,2.3,-2.9,-0.6,-2.5
CN(C)C(=O)N1CCC(C(=O)NC2CCCCCCC2)CC1,-22.3,4.6,0.2,33.1*,-4.2
O=C(C[C@@H]1CC[C@H]2[C@@H](COC[C@@H](O)CN2Cc2cccc(C(F)(F)F)c2)O1)NCc1ccncc1,.,.,-0.2,.,.
O=C(NCC[C@H]1CC[C@@H](NS(=O)(=O)c2cccc(F)c2)[C@@H](CO)O1)C1CCCC1,.,.,2.4,.,.
COc1ccc(S(=O)(=O)N(C)C[C@H]2Oc3ccc(NC(=O)Nc4ccc5c(c4)OCO5)cc3C(=O)N([C@H](C)CO)C[C@H]2C)cc1,.,.,-2.9,.,.
Cc1cc(N)n(-c2ccc(Oc3ccccc3)c(S(=O)(=O)O)c2)n1,-24.8,9.6,.,0.7,13.9*
Cc1ccc(CN2C(=O)CCC2C(=O)NCc2ccc(F)cc2)cc1 (configuration not stated),1.7,0.4,.,62.7*,-1.8
Cc1ccc(C2CC2C(=O)NNC(=S)Nc2cccc(Cl)c2)cc1 (configuration not stated),-20.1,0.2,3.2,78.7*,-13.6
CC(NC(=O)c1ccc(Br)cc1)c1ccc2c(c1)CCCC2 (configuration not stated),-26.8,4.7,1.7,137.5*,-1.8
O=C(CCN1CCCCC1)N[C@H]1CC[C@@H](CCNS(=O)(=O)c2ccc(F)cc2)O[C@H]1CO,.,.,-3.5,.,.
CC1C/C(=C/c2ccncc2)C(=O)/C(=C/c2ccncc2)C1 (configuration not stated),17.4,13.1,3.2,50.5*,-2.5
Cc1noc(C)c1COC(=O)CCCOc1ccc(Cl)cc1Cl,-7.1,61.4*,-1.3,2.2,-1.0
CC(C)c1c(O)ccc2c1CC[C@H]1C(C)(C)CCC[C@]21C,-13.3,-2.4,-1.0,111.7*,-5.9
Cc1ccc(CNC(=O)c2ccc(Cn3nc(C)c(Cl)c3C)o2)cc1,-16.2,32.2,0.0,153.5*,-4.8
CCCC(=O)NC(c1ccc(C)cc1)c1ccc2cccnc2c1O (configuration not stated),30.1,-8.8,0.3,?,-4.0
Cc1ccc(NC(=O)CN2C(=O)S/C(=C\c3cc(C)n(-c4cccc(C(=O)O)c4)c3C)C2=O)cc1,-14.8,-12.2,.,1.0,43.3*
O=C(C[C@@H]1CC[C@H](NC(=O)c2ccc(F)cc2)[C@@H](CO)O1)NCc1ccncn1,.,.,-1.4,.,.
O=C(/C=C/c1ccccc1[N+](=O)[O-])c1ccccc1Br,-20.1,-6.5,3.7,59.9*,-3.2
CC(C)CC(=O)/C(=C\c1ccc(Cl)cc1Cl)n1cncn1,-18.3,-1.7,2.0,125.4*,-6.1
CN1c2ccccc2C(O)=C(C(=O)Nc2ccccc2)S1(=O)=O,-10.0,5.9,-1.8,-0.1,-1.0
Cc1cc(N2C(=O)C(O)=C(C(=O)c3cc4ccccc4o3)C2c2cccc(Br)c2)no1 (configuration not stated),-6.9,77.9*,0.4,2.7,-0.7
CCC(=O)N(C)C[C@@H]1Oc2ncc(C#Cc3ccncc3)cc2C(=O)N([C@@H](C)CO)C[C@H]1C,.,.,2.3,.,.
O=C(/C=C/c1ccccc1)Nc1scc(-c2ccccc2)c1C(=O)O,-68.7,-14.1,.,51.0*,1.6
NC(=O)CN1CCN(C(=O)Nc2ccccc2)CC1,-12.7,6.1,2.8,75.8*,-1.7
Cc1cc(NS(=O)(=O)c2ccc(C(C)C)cc2)no1,-12.3,-2.1,-0.1,-0.8,-2.4
NC(=O)CCN(C(=O)c1cccc(S(=O)(=O)N2CCc3ccccc32)c1)c1ccccc1,-14.2,23.7,3.2,46.6*,-3.7
O=C1C(F)=CC(COC(c2ccccc2)(c2ccccc2)c2ccccc2)OC1n1cc(F)c(=O)[nH]c1=O (configuration not stated),-14.5,36.3,.,153.8*,-10.8
